Assay results reported in PubChem BioAssay (EPA / NIEHS).
Inconclusive results are not listed. Calls of active or inactive are those of the source. The calls were made as follows: active = hit-call score of the fitted dose curve at least 0.9, where 1 is the maximum; inconclusive = response in the unintended direction; inactive = score below 0.9.

What was measured:
[1] = biological target: Estrogen receptor (Homo sapiens) (UniProt P03372); assay: CCTE_Deisenroth_AIME_96WELL_LUC_Active: CCTE's 96-well Estrogen Receptor Transactivation Assay with AIME metabolic competence (ERTA luciferase; metabolism positive), Deisenroth Lab (AID 2284023)
In short: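 Chemicals pre-incubated 2 h with alginate-immobilized phenobarbital/beta-naphthoflavone-induced male Sprague Dawley rat liver S9, then medium transferred to VM7Luc4E2 cells for 24 h luciferase read-out. 10-point series 0.002 - 200 uM; fitted relative to 17beta-estradiol.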

[2] = biological target: Estrogen receptor (Homo sapiens) (UniProt P03372); assay: CCTE_Deisenroth_AIME_96WELL_LUC_Inactive: CCTE's 96-well Estrogen Receptor Transactivation Assay without AIME metabolic competence (ERTA luciferase; metabolism negative), Deisenroth Lab (AID 2284025)
In short: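 VM7Luc4E2 breast cells, luciferase read 24 h after dosing with medium pre-incubated 2 h on alginate-water lids (metabolism negative). 10-point series 0.002–200 uM, single technical replicate, n≥4; fit relative to 17beta-estradiol.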

[3] = CCTE_Deisenroth_AIME_96WELL_CTox_Active: Cytotoxicity Assessment (CTOX) in CCTE's 96-well Estrogen Receptor Transactivation Assay with AIME metabolic competence (metabolism positive), Deisenroth Lab (AID 2284028)
In short: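 Chemicals (0.002–200 uM) were first incubated 2 h with alginate-immobilized phenobarbital/beta-naphthoflavone-induced male rat liver S9; conditioned medium then went onto VM7Luc4E2 cells for 24 h, with viability read by protease-substrate fluorescence, fitted bidirectionally.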

[4] = CCTE_Deisenroth_AIME_96WELL_CTox_Inactive: Cytotoxicity Assessment (CTOX) in CCTE's 96-well Estrogen Receptor Transactivation Assay without AIME metabolic competence (metabolism negative), Deisenroth Lab (AID 2284029)
In short: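 Chemicals (0.002 - 200 uM, 10 points) incubated 2 h with alginate-water microspheres (no S9), then medium moved onto VM7Luc4E2 cells for 24 h. Viability by protease-substrate cleavage to fluorescent probe; bidirectional fitting.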

Sequence of Estrogen receptor (Homo sapiens) (P03372 whole entry, looked up): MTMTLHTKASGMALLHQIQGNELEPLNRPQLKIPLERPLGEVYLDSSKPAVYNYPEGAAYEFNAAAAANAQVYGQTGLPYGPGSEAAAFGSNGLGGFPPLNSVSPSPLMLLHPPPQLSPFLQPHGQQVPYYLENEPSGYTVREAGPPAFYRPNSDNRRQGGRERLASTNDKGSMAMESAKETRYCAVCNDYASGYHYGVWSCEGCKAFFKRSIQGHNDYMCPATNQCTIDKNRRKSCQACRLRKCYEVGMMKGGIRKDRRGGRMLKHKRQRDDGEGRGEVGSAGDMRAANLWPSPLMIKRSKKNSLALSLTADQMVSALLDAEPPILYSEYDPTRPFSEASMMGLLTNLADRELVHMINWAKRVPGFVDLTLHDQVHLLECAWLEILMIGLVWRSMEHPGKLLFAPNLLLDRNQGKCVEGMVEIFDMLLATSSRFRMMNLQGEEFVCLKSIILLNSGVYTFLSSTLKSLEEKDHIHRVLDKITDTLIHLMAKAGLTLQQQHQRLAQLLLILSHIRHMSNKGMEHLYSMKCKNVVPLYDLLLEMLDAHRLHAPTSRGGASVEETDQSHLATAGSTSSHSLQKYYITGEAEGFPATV

Structure (SMILES)	AC50 [1]	AC50 [2]	outcome [3]	outcome [4]	AC50 [3]	AC50 [4]
c1ccc([C@H]2O[C@H]2c2ccccc2)cc1	66.7 µM (active)	72.1 µM (active)	inactive	inactive	–	–
Oc1ccccc1Cc1ccccc1	27.7 µM (active)	27.7 µM (active)	–	–	162 µM (active)	175 µM (active)
